# Assay results: ChEMBL document CHEMBL2218924, “A broad activity screen in support of a chemogenomic map for kinase signalling research and drug discovery” (Biochem J, 2013)
# How the values were obtained:
# [1] = target: Serine/threonine-protein kinase SIK1 (Homo sapiens) (UniProt P57059); conditions: at 10 µM
# [2] = target: SRSF protein kinase 1 (Homo sapiens) (UniProt Q96SB4); conditions: at 1 µM
# [3] = target: SRSF protein kinase 1 (Homo sapiens) (UniProt Q96SB4); conditions: at 10 µM
# [4] = target: SRSF protein kinase 2 (Homo sapiens) (UniProt P78362); conditions: at 1 µM
# Chain of SRSF protein kinase 2 (Homo sapiens) (P78362 whole entry, looked up): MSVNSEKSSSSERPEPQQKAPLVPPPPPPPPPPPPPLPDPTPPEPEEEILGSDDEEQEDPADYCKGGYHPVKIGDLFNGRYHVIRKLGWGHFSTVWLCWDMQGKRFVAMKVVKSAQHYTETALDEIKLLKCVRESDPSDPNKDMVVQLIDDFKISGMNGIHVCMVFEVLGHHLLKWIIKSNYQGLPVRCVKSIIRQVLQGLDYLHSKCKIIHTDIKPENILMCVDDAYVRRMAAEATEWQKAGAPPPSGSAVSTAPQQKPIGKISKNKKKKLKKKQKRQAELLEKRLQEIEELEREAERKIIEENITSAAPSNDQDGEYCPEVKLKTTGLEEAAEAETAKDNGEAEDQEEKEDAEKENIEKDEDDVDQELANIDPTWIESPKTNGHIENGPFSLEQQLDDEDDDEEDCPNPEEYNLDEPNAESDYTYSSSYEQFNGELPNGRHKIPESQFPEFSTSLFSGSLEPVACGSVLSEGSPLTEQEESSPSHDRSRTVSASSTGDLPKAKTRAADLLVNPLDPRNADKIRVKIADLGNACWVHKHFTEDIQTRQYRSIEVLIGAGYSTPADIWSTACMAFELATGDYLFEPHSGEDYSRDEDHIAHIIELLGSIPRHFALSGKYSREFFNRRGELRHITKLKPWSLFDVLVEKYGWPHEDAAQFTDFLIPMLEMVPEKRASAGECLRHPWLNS
# [5] = target: SRSF protein kinase 2 (Homo sapiens) (UniProt P78362); conditions: at 10 µM
# [6] = target: Serine/threonine-protein kinase 33 (Homo sapiens) (UniProt Q9BYT3); conditions: at 1 µM
# Chain of Serine/threonine-protein kinase 33 (Homo sapiens) (Q9BYT3 whole entry, looked up): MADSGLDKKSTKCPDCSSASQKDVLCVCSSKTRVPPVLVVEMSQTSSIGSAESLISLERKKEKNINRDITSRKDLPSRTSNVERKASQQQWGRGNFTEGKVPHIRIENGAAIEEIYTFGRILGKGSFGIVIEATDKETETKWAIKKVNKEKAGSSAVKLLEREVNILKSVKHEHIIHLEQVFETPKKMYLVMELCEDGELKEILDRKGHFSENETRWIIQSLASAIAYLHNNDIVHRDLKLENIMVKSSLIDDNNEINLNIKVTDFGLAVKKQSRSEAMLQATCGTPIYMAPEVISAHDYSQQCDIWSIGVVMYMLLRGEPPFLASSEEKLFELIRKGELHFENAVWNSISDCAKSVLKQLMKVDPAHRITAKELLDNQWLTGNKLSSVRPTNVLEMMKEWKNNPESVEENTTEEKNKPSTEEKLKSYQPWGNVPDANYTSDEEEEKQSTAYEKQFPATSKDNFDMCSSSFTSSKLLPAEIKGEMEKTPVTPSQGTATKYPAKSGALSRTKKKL
# [7] = target: Serine/threonine-protein kinase 33 (Homo sapiens) (UniProt Q9BYT3); conditions: at 10 µM
# [8] = target: Serine/threonine-protein kinase PLK2 (Homo sapiens) (UniProt Q9NYY3); conditions: at 1 µM
# Chain of Serine/threonine-protein kinase PLK2 (Homo sapiens) (Q9NYY3 whole entry, looked up): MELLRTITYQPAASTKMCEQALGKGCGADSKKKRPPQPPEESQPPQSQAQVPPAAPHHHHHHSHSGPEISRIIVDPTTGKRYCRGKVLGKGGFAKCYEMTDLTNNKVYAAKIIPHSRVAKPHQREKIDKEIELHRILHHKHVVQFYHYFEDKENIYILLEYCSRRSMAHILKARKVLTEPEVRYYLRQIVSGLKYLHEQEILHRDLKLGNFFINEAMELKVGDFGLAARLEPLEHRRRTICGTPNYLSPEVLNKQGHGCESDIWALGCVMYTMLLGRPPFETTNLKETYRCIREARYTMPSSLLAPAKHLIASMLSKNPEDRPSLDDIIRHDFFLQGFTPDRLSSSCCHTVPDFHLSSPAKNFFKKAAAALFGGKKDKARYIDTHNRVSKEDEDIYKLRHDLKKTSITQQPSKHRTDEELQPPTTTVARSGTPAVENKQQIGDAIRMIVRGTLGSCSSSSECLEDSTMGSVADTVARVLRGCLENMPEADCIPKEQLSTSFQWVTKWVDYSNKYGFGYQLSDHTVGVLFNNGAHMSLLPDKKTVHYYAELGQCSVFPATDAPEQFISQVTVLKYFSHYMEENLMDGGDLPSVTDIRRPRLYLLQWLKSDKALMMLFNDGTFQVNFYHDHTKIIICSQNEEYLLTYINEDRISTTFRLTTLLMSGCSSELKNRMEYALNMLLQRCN
# [9] = target: Serine/threonine-protein kinase PLK2 (Homo sapiens) (UniProt Q9NYY3); conditions: at 10 µM
# [10] = target: Tyrosine-protein kinase SYK (Homo sapiens) (UniProt P43405); conditions: at 1 µM
# Chain of SRSF protein kinase 1 (Homo sapiens) (Q96SB4 whole entry): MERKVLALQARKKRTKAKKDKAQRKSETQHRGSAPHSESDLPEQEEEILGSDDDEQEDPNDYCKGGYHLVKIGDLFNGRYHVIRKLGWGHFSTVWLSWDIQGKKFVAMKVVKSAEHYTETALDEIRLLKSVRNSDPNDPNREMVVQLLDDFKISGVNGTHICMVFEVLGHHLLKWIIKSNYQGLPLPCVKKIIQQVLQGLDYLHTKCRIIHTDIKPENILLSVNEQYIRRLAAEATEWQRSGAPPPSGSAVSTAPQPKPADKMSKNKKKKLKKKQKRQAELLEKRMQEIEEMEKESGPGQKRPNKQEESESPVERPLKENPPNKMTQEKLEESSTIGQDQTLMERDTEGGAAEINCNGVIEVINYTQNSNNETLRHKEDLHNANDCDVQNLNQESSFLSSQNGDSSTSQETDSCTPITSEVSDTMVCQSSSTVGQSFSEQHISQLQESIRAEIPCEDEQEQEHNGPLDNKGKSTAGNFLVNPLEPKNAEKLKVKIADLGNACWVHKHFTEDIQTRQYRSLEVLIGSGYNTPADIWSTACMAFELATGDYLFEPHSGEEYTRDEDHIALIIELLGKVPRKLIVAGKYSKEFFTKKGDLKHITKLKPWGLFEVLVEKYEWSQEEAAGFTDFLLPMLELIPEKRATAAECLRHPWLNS
# Chain of Serine/threonine-protein kinase SIK1 (Homo sapiens) (P57059 whole entry): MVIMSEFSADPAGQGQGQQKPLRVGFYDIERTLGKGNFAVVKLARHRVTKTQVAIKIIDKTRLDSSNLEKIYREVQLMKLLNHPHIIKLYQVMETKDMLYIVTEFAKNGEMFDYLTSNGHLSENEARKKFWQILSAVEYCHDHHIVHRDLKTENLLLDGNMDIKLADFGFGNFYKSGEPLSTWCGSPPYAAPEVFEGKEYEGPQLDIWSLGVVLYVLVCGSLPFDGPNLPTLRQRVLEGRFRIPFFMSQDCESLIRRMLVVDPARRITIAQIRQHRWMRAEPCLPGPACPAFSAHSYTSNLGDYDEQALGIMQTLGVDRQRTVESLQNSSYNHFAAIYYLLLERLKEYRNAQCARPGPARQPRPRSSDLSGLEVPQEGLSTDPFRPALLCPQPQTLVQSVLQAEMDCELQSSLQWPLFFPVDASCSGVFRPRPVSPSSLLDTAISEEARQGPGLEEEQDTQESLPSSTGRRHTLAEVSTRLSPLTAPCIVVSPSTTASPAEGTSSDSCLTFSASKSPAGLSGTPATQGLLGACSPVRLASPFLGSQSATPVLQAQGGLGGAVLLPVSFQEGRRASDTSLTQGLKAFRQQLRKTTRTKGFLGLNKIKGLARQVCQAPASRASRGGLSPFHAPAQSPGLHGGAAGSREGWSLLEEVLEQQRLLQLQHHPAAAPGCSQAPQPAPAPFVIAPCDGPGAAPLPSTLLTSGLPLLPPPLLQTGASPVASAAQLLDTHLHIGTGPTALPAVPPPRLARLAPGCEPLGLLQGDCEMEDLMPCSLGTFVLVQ
SMILES,residual activity [1] [%],residual activity [2] [%],residual activity [3] [%],residual activity [4] [%],residual activity [5] [%],residual activity [6] [%],residual activity [7] [%],residual activity [8] [%],residual activity [9] [%],residual activity [10] [%]
Cc1ccc(S(=O)(=O)/C=C/C#N)cc1,97,101,93,95,95,103,96,98,85,104
O=Nc1c(-c2c(O)[nH]c3ccccc23)[nH]c2ccccc12,8,90,66,96,67,43,8,97,82,49
O=C1NC(=O)c2cc(Nc3ccc(F)cc3)c(Nc3ccc(F)cc3)cc21,0,102,93,96,95,95,101,97,96,118
Oc1c2ccccc2c2c3c(cccc13)N=N2,48,98,87,97,57,61,16,85,61,–
CC[n+]1c(/C=C/N(C)c2ccccc2)n(-c2ccccc2)c2ccc(-c3nc4ccccc4s3)cc21,125,114,124,106,99,89,82,91,95,103
CCN(CC)CCCCN1c2ccccc2Oc2ccc(Cl)cc21,59,101,117,104,82,107,109,109,104,137
Cn1cc(/C=C2\C(=O)Nc3ccc(S(N)(=O)=O)cc32)c2ccccc21,11,39,13,36,13,22,10,94,65,38
O=C1NC(=O)/C(=C\c2ccc3nccnc3c2)S1,83,99,49,96,58,86,53,94,73,104
Cc1ccc(NC2=CC(=O)c3sc(C)nc3C2=O)cc1,91,97,96,98,87,88,92,95,93,99
COc1cc2ncnc(N3CCN(C(=O)Nc4ccc(Oc5ccccc5)cc4)CC3)c2cc1OC,87,103,105,102,95,88,96,107,101,101
Nc1nc(Nc2ccc(S(N)(=O)=O)cc2)nn1C(=S)Nc1c(F)cccc1F,-2,-2,7,3,-3,77,26,71,26,16
CC(=O)O/N=C1\C(=C2\C(=O)Nc3cc(Br)ccc32)Nc2ccccc21,3,106,100,102,78,98,79,104,98,80
CNc1cc2c(Nc3cccc(Br)c3)ncnc2cn1,57,93,97,98,92,96,93,106,89,117
Oc1ccc(Nc2nc(-c3ccc(Cl)cc3)cs2)cc1,111,105,111,116,87,105,100,110,100,117
COc1cccc(-c2cc(=O)c3ccccc3o2)c1N,124,104,109,104,88,100,97,108,104,104
COc1cc2ncnc(Nc3ccc(Oc4ccccc4)cc3)c2cc1OC,8,106,90,105,90,98,88,104,105,110
CC(C)n1cnc2c(NCc3ccccc3)nc(NCCCO)nc21,100,78,37,93,37,93,71,94,88,103
Ic1cccc(CSc2nnc(-c3ccncc3)o2)c1,100,97,102,88,79,86,80,97,97,98
Nc1cccc(-c2cc3c(Oc4cccc(O)c4)ncnc3[nH]2)c1,2,103,80,101,71,90,61,96,65,18
CO[C@H]1C[C@@H]2CC[C@@H](C)[C@@](O)(O2)C(=O)C(=O)N2CCCC[C@H]2C(=O)O[C@H]([C@H](C)C[C@@H]2CC[C@@H](O)[C@H](OC)C2)CC(=O)[C@H](C)/C=C(\C)[C@@H](O)[C@@H](OC)C(=O)[C@H](C)C[C@H](C)/C=C/C=C/C=C/1C,81,103,108,99,92,92,107,104,103,106
Cn1nc2c3c(cccc31)C(=O)c1ccccc1-2,64,101,89,100,71,87,74,100,89,96
O=C1NC(=O)c2c1c1c3ccccc3[nH]c1c1[nH]c3cc(Br)ccc3c21,83,82,96,83,77,94,88,93,94,104
c1ccc2c(-c3ccncc3)c[nH]c2c1,85,108,108,89,97,98,93,107,94,–
N#C/C(=C(\N)Sc1ccc(N)cc1)c1ccccc1C(F)(F)F,85,99,99,108,82,92,93,100,98,73

SMILES,residual activity [1] [%],residual activity [2] [%],residual activity [3] [%],residual activity [4] [%],residual activity [5] [%],residual activity [6] [%],residual activity [7] [%],residual activity [8] [%],residual activity [9] [%],residual activity [10] [%]
COc1cc2ncnc(Nc3ccc(O)c(Br)c3)c2cc1OC,22,103,100,93,88,76,45,93,85,99
Oc1n[nH]c2nnc(-c3c(-c4ccccc4)nn4ccccc34)cc12,89,97,96,101,98,95,86,97,99,106
COc1ccc(CNc2nc(N(CCO)CCO)nc3c2ncn3C(C)C)cc1,78,95,67,86,65,96,83,91,94,94
CO[C@@H]1[C@H](N(C)C(=O)c2ccccc2)C[C@H]2O[C@]1(C)n1c3ccccc3c3c4c(c5c6ccccc6n2c5c31)C(=O)NC4,2,78,55,64,48,25,13,100,86,2
Nc1n[nH]c2nnc(-c3c(-c4ccccc4)nn4ccccc34)cc12,63,92,69,100,83,96,86,99,96,92
Cc1cc2ncc(-c3ccccc3)nc2cc1C,110,108,97,104,102,100,98,101,106,125
O=c1c2ccccc2[nH]c(=S)n1CCN1CCC(=C(c2ccc(F)cc2)c2ccc(F)cc2)CC1,80,81,81,108,97,103,99,113,101,125
CC#CC(=O)Nc1cc2c(Nc3ccc(F)c(Cl)c3)ncnc2cn1,77,91,100,88,88,94,98,97,93,117
Oc1ccc(-c2nc(-c3ccc(F)cc3)c(-c3ccncc3)[nH]2)cc1,65,123,110,118,76,105,94,105,104,109
CC(C)n1cnc2/c(=N/c3cccc(Cl)c3)nc(NCCO)[nH]c21,28,41,-2,27,2,78,28,61,22,79
O=C1c2ccccc2-[n+]2ccc3c([nH]c4ccccc43)c21,104,90,93,101,87,86,86,95,101,93
c1ccc(-c2n[nH]cc2-c2ccnc3ccccc23)nc1,104,106,108,–,87,97,94,102,96,–
Cc1nc(-c2ccccc2)c(-c2ccncc2)o1,100,111,109,98,81,103,102,108,104,112
Cc1nc2cc3nc(-c4cccs4)cnc3cc2n1C,88,99,107,98,86,106,100,102,95,131
O=C(Nc1cccc(Nc2cc(Nc3cccc(C(F)(F)F)c3)ncn2)c1)C1CC1,104,96,88,90,84,99,97,100,90,112
C[C@@H](N)[C@H]1CC[C@H](C(=O)Nc2ccncc2)CC1,115,95,103,103,113,106,–,100,101,110
CCC(=O)Nc1ccc2ncnc(Nc3cccc(Br)c3)c2c1,13,102,98,89,74,91,98,104,98,125
COc1ccc(C(=O)Nc2sc3c(c2C(N)=O)CCCC3)cc1OC,91,84,95,89,89,91,97,98,97,126
COc1ccc(S(=O)(=O)N(CCO)c2ccccc2CN(C)C/C=C/c2ccc(Cl)cc2)cc1,79,117,96,105,81,93,91,–,99,97
COc1ccc(OC)c2c(=S)c3ccccc3[nH]c12,–,91,88,97,82,94,77,89,91,94
O=C1Nc2ccc(Br)cc2/C1=C\c1cc2c([nH]1)CCCC2,107,–,–,–,–,–,–,105,99,123
O=C1NC(=O)/C(=C/c2ccc3c(c2)OC(F)(F)O3)S1,119,118,98,102,84,106,109,112,95,121
c1ccc(-c2n[nH]c3c2oc2ccccc23)cc1,8,–,–,98,89,94,81,94,89,115
CC(=O)c1ccc(N2CCOCC2)cc1O,5,98,–,98,95,92,105,103,98,129

SMILES,residual activity [1] [%],residual activity [2] [%],residual activity [3] [%],residual activity [4] [%],residual activity [5] [%],residual activity [6] [%],residual activity [7] [%],residual activity [8] [%],residual activity [9] [%],residual activity [10] [%]
O=C(O)c1ccc2c3c1cccc3c(=O)n1c3ccccc3nc21,83,78,21,91,33,99,59,100,94,100
CO[C@H]1[C@@H](OC)C[C@H](C)[C@@H](OC)C2=CC(=O)C=C(NC(=O)/C(C)=C/C=C/[C@H](OC)[C@@H](OC(N)=O)/C(C)=C/[C@@H]1C)C2=O,54,104,102,104,91,98,98,100,91,110
O=c1cc(-c2cccc3c2Sc2ccccc2S3)oc(N2CCOCC2)c1,83,101,83,107,91,97,87,93,96,104
N#Cc1cnc2cnc(NCc3cccnc3)cc2c1Nc1ccc(F)c(Cl)c1,97,100,78,102,76,99,77,101,101,2
CN(C)c1ccc(/C=C2\C(=O)Nc3ccccc32)cc1,88,97,101,108,85,–,78,106,98,123
CCOc1cc2ncnc(Nc3cccc(Br)c3)c2cc1OCC,102,83,91,102,91,–,92,99,88,111
CN(C)CCCn1cc(C2=C(c3c[nH]c4ccccc34)C(=O)NC2=O)c2ccccc21,11,130,63,–,57,79,24,113,88,120
N#CCCc1ccc2c(c1)-c1[nH]c3ccc([N+](=O)[O-])cc3c1CC(=O)N2,–,–,–,–,–,100,52,–,–,56
Nc1ccc2ncnc(NCCc3ccc(Oc4ccccc4)cc3)c2c1,75,117,114,114,70,104,91,106,104,93
Cc1cncc2cccc(S(=O)(=O)N3CCCN(C(=O)CN)C[C@H]3C)c12,90,–,–,94,94,–,–,–,93,–
O=C1Nc2cc(Br)ccc2/C1=C1/Nc2ccccc2/C1=N\O,8,98,84,88,70,73,72,97,96,70
Cc1cccc(-c2[nH]c(C(C)(C)C)nc2-c2ccc3c(c2)OCO3)n1,62,–,–,106,98,93,–,105,100,–
COc1cc2ncnc(Nc3ccc(NC(=O)c4ccccc4)cc3)c2cc1OC,18,–,–,107,103,109,108,–,85,–
O=[N+]([O-])c1ccc(-c2nc(-c3ccc(F)cc3)c(-c3ccncc3)[nH]2)cc1,106,109,109,98,85,104,101,103,104,118
CCN(CC)C(=O)c1ccc(Nc2nc(OCC3CCCCC3)c3nc[nH]c3n2)cc1,4,–,43,74,31,82,18,–,–,64
N#CC(C#N)=C(N)/C(C#N)=C/c1ccc(O)cc1,75,100,95,–,–,97,97,–,63,116
O=C1Nc2ccccc2/C1=C1/Nc2ccccc2/C1=N\OCCC(O)CO (stereo unspecified),30,–,–,80,38,37,7,–,76,32
COc1cc2ncc(-c3ccccc3)nc2cc1OC,–,–,–,–,90,–,–,–,–,–
O=C(Nc1cccc(Nc2nccc(Nc3cccc(C(F)(F)F)c3)n2)c1)C1CC1,50,107,87,96,90,102,89,102,73,79
Cn1cnc2cc3c(Nc4cccc(Br)c4)ncnc3cc21,9,100,91,94,87,93,95,106,98,129
NC(=O)c1ccc2[nH]c(-c3ccc(Oc4ccc(Cl)cc4)cc3)nc2c1,107,94,64,81,76,96,85,90,93,109
Cc1cc(Nc2nc(-c3ccccc3)nc3ccccc23)n[nH]1,10,73,15,67,17,77,24,–,56,16
